The subject of this assay is Pseudomonas aeruginosa PA14 dppBCDF deletion mutant. Kind of assay: respiration area under curve with compound as sole nitrogen source, 24 h (OmniLog AUC (arbitrary units)); higher = more respiration / better utilisation as nitrogen source, active = 2000 or more; extreme values may be limits of the assay. As for the experimental part: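 Biolog Phenotype MicroArray plates PM6-PM8: each di/tripeptide is the sole nitrogen source. Tetrazolium reduction was read in the OmniLog every 15 min for 24 h at 37°C and summarised as area under the respiration curve (arbitrary units). Values below 2000 count as no respiration. Strain is the dipeptide ABC transporter deletion mutant.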
`NC(=O)CC[C@H](NC(=O)[C@@H](N)Cc1ccc(O)cc1)C(=O)O` (plate: PM7): the “respiration area under curve” value is 10600 (active).
As to `CC(C)[C@@H](NC(=O)CN)C(=O)O` (plate: PM8), the “respiration area under curve” value was 0 (inactive).
`N[C@@H](CCC(=O)O)C(=O)N[C@@H](CCC(=O)O)C(=O)O` (plate: PM6): the “respiration area under curve” value is 0 (inactive).
Take `CSCC[C@H](NC(=O)[C@@H](N)Cc1ccccc1)C(=O)O` (plate: PM8): the “respiration area under curve” value is 269 (inactive).
`C[C@@H](O)[C@H](N)C(=O)N[C@@H](CC(=O)O)C(=O)O` (plate: PM8): the “respiration area under curve” value was 0 (inactive).
For the compound `CC(C)[C@H](NC(=O)[C@@H](N)Cc1ccc(O)cc1)C(=O)O` (plate: PM8), the “respiration area under curve” value is 5040 (active).
The result for `N[C@@H](Cc1c[nH]c2ccccc12)C(=O)N[C@@H](CC(=O)O)C(=O)O` (plate: PM7) reads 0 (inactive); that for `NC(=O)CC[C@H](NC(=O)[C@@H]1CCCN1)C(=O)O` (plate: PM7), 1860 (inactive).
The same measure for `CC[C@H](C)[C@H](N)C(=O)N[C@H](C(=O)O)[C@@H](C)CC` (plate: PM6): 0 (inactive).
The result for `NC(N)=NCCC[C@H](NC(=O)[C@@H](N)Cc1c[nH]c2ccccc12)C(=O)O` (plate: PM7) reads 11800 (active); that for `NC(=O)CC[C@H](N)C(=O)NCC(=O)O` (plate: PM6), 2500 (active); that for `C[C@H](N)C(=O)N[C@@H](CC(=O)O)C(=O)O` (plate: PM8), 2510 (active).
On to `N[C@@H](CC(=O)O)C(=O)N[C@@H](CC(=O)O)C(=O)O` (plate: PM6), for which the “respiration area under curve” value is 12.5 (inactive).
On to `C[C@@H](O)[C@H](N)C(=O)N[C@@H](CCC(=O)O)C(=O)O` (plate: PM7), for which the “respiration area under curve” value was 34.2 (inactive).
The same measure for `N[C@@H](CC(=O)O)C(=O)NCC(=O)O` (plate: PM8): 0 (inactive).
`N[C@@H](Cc1ccccc1)C(=O)N[C@@H](CC(=O)O)C(=O)O` (plate: PM8): the “respiration area under curve” value is 0 (inactive).
Consider `N[C@@H](CO)C(=O)N[C@@H](Cc1ccccc1)C(=O)O` (plate: PM7), for which the “respiration area under curve” value was 968 (inactive).
As to `CC(C)C[C@H](N)C(=O)N[C@@H](CO)C(=O)O` (plate: PM7), the “respiration area under curve” value was 11800 (active).
Turning to `CC(C)CC(N)C(=O)NC(CC(=O)O)C(=O)O` (stereo not given) (plate: PM6), the “respiration area under curve” value was 735 (inactive).
As to `C[C@H](N)C(=O)N[C@@H](CCCN=C(N)N)C(=O)O` (plate: PM6), the “respiration area under curve” value was 9770 (active).
Take `NCC(=O)N[C@@H](CC(N)=O)C(=O)O` (plate: PM8): the “respiration area under curve” value was 13800 (active).
The same measure for `N[C@@H](CC(=O)O)C(=O)N[C@@H](CCC(=O)O)C(=O)O` (plate: PM6): 0 (inactive); for `CC(C)[C@H](N)C(=O)N[C@@H](CC(N)=O)C(=O)O` (plate: PM7): 5280 (active).
For `CC(C)C(NC(=O)C1CCCN1)C(=O)O` (stereo not given) (plate: PM8), the “respiration area under curve” value was 134 (inactive).
The result for `CC[C@H](C)[C@H](N)C(=O)N[C@H](C(=O)O)C(C)C` (plate: PM6) reads 545 (inactive).
In the case of `C[C@@H](O)[C@H](N)C(=O)N[C@@H](CO)C(=O)O` (plate: PM8), the “respiration area under curve” value is 0 (inactive).
The result for `CSCC[C@H](N)C(=O)N[C@@H](Cc1ccc(O)cc1)C(=O)O` (plate: PM8) reads 55.2 (inactive).
As to `CC[C@H](C)[C@H](NC(=O)[C@@H](N)CCCN=C(N)N)C(=O)O` (plate: PM6), the “respiration area under curve” value was 8310 (active).
Take `CSCC[C@H](N)C(=O)N[C@H](C(=O)O)[C@@H](C)O` (plate: PM8): the “respiration area under curve” value was 211 (inactive).
`CC(C)C[C@H](NC(=O)[C@@H](N)[C@@H](C)O)C(=O)O` (plate: PM7): the “respiration area under curve” value is 1070 (inactive).
Take `NCC(=O)N[C@@H](Cc1ccccc1)C(=O)O` (plate: PM6): the “respiration area under curve” value was 350 (inactive).
Take `O=C(O)[C@@H]1CCCN1C(=O)[C@@H]1CCCN1` (plate: PM7): the “respiration area under curve” value is 0 (inactive).
`CC(C)C[C@H](N)C(=O)NCC(=O)O` (plate: PM6): the “respiration area under curve” value is 4090 (active).
As to `C[C@H](NC(=O)[C@@H](N)[C@@H](C)O)C(=O)O` (plate: PM7), the “respiration area under curve” value is 3130 (active).
In the case of `NCC(=O)N[C@@H](CCCN=C(N)N)C(=O)O` (plate: PM6), the “respiration area under curve” value was 7970 (active).
Turning to `C[C@@H](N)C(=O)NCC(=O)NCC(=O)O` (plate: PM8), the “respiration area under curve” value was 0 (inactive).
`CC[C@H](C)[C@H](N)C(=O)N[C@@H](C)C(=O)O` (plate: PM6): the “respiration area under curve” value was 88.8 (inactive).
Consider `NC(=O)CC[C@H](NC(=O)[C@@H](N)CCC(N)=O)C(=O)O` (plate: PM6), for which the “respiration area under curve” value is 4130 (active).
The same measure for `NC(N)=NCCC[C@H](NC(=O)[C@@H]1CCCN1)C(=O)O` (plate: PM8): 7840 (active).
The result for `N[C@@H](Cc1c[nH]c2ccccc12)C(=O)N[C@@H](CCC(=O)O)C(=O)O` (plate: PM7) reads 0 (inactive).

The values are drawn from the supplement of paper PMC4206461.
